Data on 25 compounds can be found in PubChem BioAssay AID729 (The Scripps Research Institute Molecular Screening Center, 2007).

Molecules are shown by their SMILES. About 450 (0.46%) of roughly 97,000 compounds were called active. This is one part of a sample in which actives are shown more often than they occur. Unmarked numbers belong to inactive results. No stated cut-off is given here; in the data, active means activation above about 16%; inactive means the rest.

Chain of Sphingosine 1-phosphate receptor 2 (Homo sapiens) (O95136 whole entry, looked up): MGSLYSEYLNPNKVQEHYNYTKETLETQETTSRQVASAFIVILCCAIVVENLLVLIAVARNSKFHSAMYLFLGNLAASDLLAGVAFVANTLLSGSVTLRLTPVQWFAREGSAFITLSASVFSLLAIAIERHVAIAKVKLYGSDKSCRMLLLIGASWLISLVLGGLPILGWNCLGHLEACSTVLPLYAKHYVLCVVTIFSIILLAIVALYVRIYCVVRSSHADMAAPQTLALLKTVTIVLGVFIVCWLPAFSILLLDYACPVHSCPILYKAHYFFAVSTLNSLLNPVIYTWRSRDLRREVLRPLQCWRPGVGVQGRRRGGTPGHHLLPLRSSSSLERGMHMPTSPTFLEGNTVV

This test concerns the target Sphingosine 1-phosphate receptor 2 (Homo sapiens) (UniProt O95136). Description: activation of human S1P2 receptor – cell-based, primary screen (AID 729).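 Further: 0% = vehicle low control and 100% = maximal reference agonist.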 To be noted: S1P2-expressing cell line, agonist reporter read-out; at 4.5 µM; hits give high values.
Take `CONC(=O)c1cc(OCC(F)(F)F)ccc1OCC(F)(F)F`: the activation is -3.47%. As to `CCc1nc(Nc2ccc3nccnc3c2)c2oc3ccccc3c2n1`, the activation is 46.5% (active). To `COc1cccc(-c2cc(C(=O)N/N=C/c3ccc(OC)c(COC(C)=O)c3)c3ccccc3n2)c1` belongs -4%; to `CCOc1c(Cl)cc(/C=N/O)cc1OC`, -3.93%. `CN(C)CCNC(=O)Nc1cccc(Cl)c1Cl`: the activation was -3.84%. As for `O=C(/C=C/c1ccc(Cl)cc1Cl)NCc1ccco1`, the figure is -1.23%; as for `CCOC(=O)C(C)Sc1nc2ccccc2c(=O)n1CC1CCCCC1` (stereo not given), 1.92%; as for `Cc1ccc(-n2c(SCC(=O)Nc3ccc4c(c3)OCO4)nnc2-c2ccccn2)cc1`, -1.29%.

Regarding `O=C(NC(C(=O)NCCN1CCOCC1)C12CC3CC(CC(C3)C1)C2)C1CCCCC1` (stereo not given), the activation was -4.77%. To `O=C(Nc1ccccc1Cl)N1CCN(c2ccc3nncn3n2)CC1` belongs -1.47%; to `CC(C)(C)C(=O)Cn1c(NCCO)nc2ccccc21`, 0.17%; to `CCOc1ccccc1N(CC(=O)Nc1ccccc1C(=O)OC)S(C)(=O)=O`, -7.41%. As for `O=S(=O)(NCC1OCCc2ccccc21)c1ccccc1` (stereo not given), the figure is 0.09%; as for `CSc1nc2ccccc2cc1/C=C(\C#N)c1ccc(Cl)cc1Cl`, 19.8% (active); as for `CCOc1cc(C2C(C(=O)OC)=CN(C3CCCC3)C=C2C(=O)OC)cc(Br)c1O`, 7.13%. To `FC(F)(F)c1cccc(-c2cc3ccccc3nc2N2CCCC2)c1` belongs -10.1%; to `CCc1ccc(NC(=O)CN2C(=O)CSC2=O)cc1`, -3.93%.

`COc1ccccc1Nc1ncnc2c1oc1ccccc12`: the activation was -9.1%. As for `CC(C)(C)OC(=O)c1c(N)n(CCCN2CCCC2=O)c2nc3ccccc3nc12`, the figure is 0.36%.

With `Cc1nc(C)c(C(=O)N(c2ccc(C)c(C)c2)C(C(=O)NCc2ccco2)c2ccccc2)s1` (stereo not given), the activation was -5.57%. To `O=C1CCCc2c1nc(-c1cccc(Cl)c1)n2O` belongs -8.02%; to `O=C(Nc1ccccc1)c1ccc2nsnc2c1`, -2.63%; to `Cc1nc(NC(=O)c2cccc(Cl)c2)sc1-c1csc(Nc2cccc(Cl)c2)n1`, -10.8%. As for `COc1ccc(NC(=O)C(NC(C)=O)C(=O)NCc2ccccc2Cl)cc1` (stereo not given), the figure is -7.51%; as for `Cc1cc(N=CC2=C(O)CCCC2=O)no1`, -0.19%.
